Assay outcomes deposited in PubChem by National Center for Advancing Translational Sciences (NCATS).
Shown are actives, neighbours in structure and some others; about 9.4% of the full set was active somewhere.
ALDH1A1 inh: ALDH1A1 (human) enzyme inhibition. P00352. Purified ALDH1A1, NADH fluorescence, propionaldehyde substrate. Potency, µM (series often up to 75.3 µM), inactives show at the highest dose activity, negative = inhibition, actives largely listed as inhibitors. hit rate 7.3% among 220,000; active means well fitted inhibition curve with a large enough effect, not every such curve was filed as active; inconclusive means small, poorly fitted or top-dose-only effect, or another doubt; inactive means no such curve, though single readings can be large or run the other way;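 further: potency means the concentration at half of the fitted maximal effect; plate controls were no enzyme wells and a reference inhibitor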
Target sequence (P00352 whole entry, looked up): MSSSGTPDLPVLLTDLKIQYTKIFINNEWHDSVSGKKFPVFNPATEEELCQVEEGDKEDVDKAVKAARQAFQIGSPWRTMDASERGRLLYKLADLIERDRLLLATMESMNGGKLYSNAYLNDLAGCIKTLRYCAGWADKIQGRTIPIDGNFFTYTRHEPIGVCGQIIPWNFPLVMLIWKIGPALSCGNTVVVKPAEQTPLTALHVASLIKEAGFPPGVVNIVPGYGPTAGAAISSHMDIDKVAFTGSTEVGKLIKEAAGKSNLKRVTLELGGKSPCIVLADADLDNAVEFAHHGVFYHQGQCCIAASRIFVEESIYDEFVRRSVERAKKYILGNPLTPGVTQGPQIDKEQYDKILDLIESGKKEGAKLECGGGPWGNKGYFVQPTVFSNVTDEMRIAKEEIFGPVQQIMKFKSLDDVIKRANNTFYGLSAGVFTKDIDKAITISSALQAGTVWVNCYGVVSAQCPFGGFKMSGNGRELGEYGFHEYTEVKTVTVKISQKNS
HPGD block: blocks human HPGD enzyme activity. P15428. purified HPGD, NADH fluorescence kinetic, PGE2 substrate. Potency, µM, for inactives: top-dose activity change, negative = inhibition, actives largely listed as inhibitors. hit rate 4.3% among 150,000. AID 894; active means well fitted inhibition curve with a large enough effect, not every such curve was filed as active; inconclusive means small, poorly fitted or top-dose-only effect, or another doubt; inactive means no such curve, though single readings can be large or run the other way; further: potency means the concentration at half of the fitted maximal effect; on the % scale 0 is the no-effect control and ±100 the full control effect
Target sequence (P15428 whole entry, looked up): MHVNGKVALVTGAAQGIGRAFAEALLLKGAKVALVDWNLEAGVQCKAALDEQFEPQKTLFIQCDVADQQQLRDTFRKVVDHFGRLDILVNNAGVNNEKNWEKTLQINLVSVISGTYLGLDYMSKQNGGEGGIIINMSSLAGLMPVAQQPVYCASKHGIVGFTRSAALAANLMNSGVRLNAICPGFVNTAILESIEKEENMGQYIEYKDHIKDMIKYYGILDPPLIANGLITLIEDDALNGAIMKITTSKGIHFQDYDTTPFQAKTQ
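20 nM HPGD preincubated 15 min at room temperature with compound in 50 mM Tris-HCl pH 8, 0.01% Tween 20. Started with 1 mM NAD+ and 30 uM prostaglandin E2; NADH fluorescence (360/450 nm) read 5 times over 30-s intervals, last minus first.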
HttQ103 aggreg: inhibitors of mutant huntingtin aggregate formation in PC12 cells. PC12 HttQ103-GFP aggregates, Acumen cytometry, 40 h. Potency, µM (top dose mostly 46.1 µM), without a hit: at the highest dose activity change, negative = inhibition, hits mostly inhibitors. hit rate 1.1% among 220,000. AID 1688; further: potency means the concentration at half of the fitted maximal effect; on the % scale 0 is the no-effect control and ±100 the full control effect; nearly all actives have a fitted effect of over 60% in size
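Using laser scanning cytometry, GFP-positive aggregates were counted after lysis of PC12 cells induced with 100 nM tebufenozide to express HTT exon 1 Q103–GFP. Compounds were tested in titration.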
IMPase Li cell: IMPase inhibition in cells with lithium potentiation | AID 1457 | CHO-M1 cells, IP1 TR-FRET (IP-One), carbachol + lithium | hit rate 0.35% among 210,000 | Potency, µM (titrated, usually from 59.4 µM), for inactives: top-dose activity, negative = IMPase inhibition, hits mostly inhibitors;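 further: IP1 builds up when IMPase is blocked and the TR-FRET signal falls; potency means the concentration at half of the fitted maximal effect; plate controls were basal vehicle for no effect and high inhibitor control for full effect; nearly all actives have a fitted effect of over 50% in size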
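Lithium-sensitised IP1 accumulation assay; M1-expressing CHO cells treated 30 min at 37C with compound. Competitive antibody detection by time-resolved FRET followed a 10 min room-temperature lysis step.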
IMPase inh: IMPase inhibition in cells; CHO-M1 cells, IP1 accumulation, HTRF TR-FRET ratio; P97697; inhibition (IP1 accumulation), % at 46.1 µM; 120,000 tested, under 10 active; active means well fitted curve in the direction sought with a large enough effect in the signal ratio, not every such curve was filed as active; inconclusive means small, poorly fitted or top-dose-only effect, or a change in a side signal; inactive means no such curve, though single readings can be large or run the other way; the % refers to the signal ratio;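 further: cells stimulated with carbachol in lithium chloride buffer; plate controls were DMSO basal wells for no effect and reference inhibitor wells for full effect; higher means more IMPase inhibition seen as more IP1 and lower FRET ratio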
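CHO-M1, 2000 cells/well, cultured 16–30 h; cpd up to 46 uM; carbachol (50 uM solution, stimulation buffer w/ 50 mM LiCl, pH 7.4), 30 min 37C; IP-One TR-FRET, 10 min RT; Ex 320/Em 665, 620; Hill-fit AC50.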
HTT cytoprotect: protects HTT-Q103 PC12 cells, measured by ATP; PC12 HTT-Q103 induced, cytoprotection, ATP luminescence, 40 h; Potency, µM (doses to about 56.4 µM), for inactives: cytoprotection (ATP increase), hits mostly activators; hit rate 0.14% among 230,000; AID 1471; further: potency means the concentration at half of the fitted maximal effect; % of control where 0% means no effect; nearly all actives have a fitted effect of over 45% in size
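Huntington model: PC12 line, ecdysone-inducible HTTQ103 exon1–GFP, tebufenozide 100 nM. Test articles in a dose series. Endpoint luminescence from cellular ATP.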
Active calls of the source: *; ? = inconclusive; / = not tested or not shown; [ ] = dose if it differs, or a comment. Unless noted, the call rests on the fitted dose curve; in most records, active means well fitted curve in the direction sought with a large enough effect; inconclusive means small, poorly fitted or top-dose-only effect, or another doubt; inactive means no such curve, though single readings can be large; an effect the other way counts as inactive or inconclusive.

SMILES | ALDH1A1 inh | HPGD block | HttQ103 aggreg | IMPase Li cell | IMPase inh | HTT cytoprotect
NNC(=O)c1ccc(COc2ccc3c(c2)CCC3)o1 | 7.9µM* | -1% | ? | -3% | -5 | 10%[10 µM]
Cc1noc(/C=C/Nc2ccc(F)cc2F)c1[N+](=O)[O-] | 1.3µM* | / | -8% | 4% | / | -85%
CCOC(=O)c1c(NC(=O)CC)sc(C(=O)N2CCCCC2)c1C | ? | 28µM* | -12% | 19%[38.3 µM] | 7 | -36%
CC1CCCCC1NC(=O)C1CCN(C(=O)c2sccc2-n2cccc2)CC1 (configuration not stated) | 1.1µM* | -11% | 1% | 24%[38.3 µM] | -21 | 0%
COc1cc(OC)c(C2=NOC(C(=O)N3CCN(C(=O)c4ccco4)CC3)C2)cc1Cl (configuration not stated) | -12% | / | ? | 4% | / | -13%
Cc1ccc(C(=O)NC(=S)Nc2ccc(N3CCOCC3)cc2)c(C)c1 | 32µM* | / | 17% | 6% | / | -19%
Cn1cnnc1Sc1ccc(C(=O)NCCC(c2ccccc2)c2ccccc2)cc1[N+](=O)[O-] | 20µM* | -20% | -4% | 10% | / | ?
CSc1ncnc2c1ncn2CC(=O)[C@H]1CC[C@H]2[C@H]3CCC4=CC(=O)CC[C@@]4(C)[C@@H]3CC[C@@]12C | ? | 0% | / | 28% | / | -6%[10 µM]
CCCCCCC(C)n1[nH]c(=O)c2c(C)cc(=O)[nH]c21 (configuration not stated) | 7% | -11% | 11µM* | 10%[38.3 µM] | -1 | -30%[0.074 µM]
COc1ccc(OC)c(C(c2nnnn2Cc2ccccc2)N2CCN(C)CC2)c1 (configuration not stated) | 4% | 0% | -2%[9.22 µM] | 2%[38.3 µM] | 9 | -1%
COC(=O)c1c(N2C(=O)CC(Sc3ccccc3C(=O)O)C2=O)sc2c1CCCC2 (configuration not stated) | 0.45µM* | / | 6% | -10% | / | /
O=C(/C=C/c1ccc(Br)o1)NCc1ccccc1 | 6.3µM* | / | 0% | -1% | / | -25%
Cc1cc(C)n2nc(C(=O)Nc3ccc4c(c3)OCO4)nc2n1 | ? | 20µM* | 14% | 34%[38.3 µM] | 9 | 12%[1.9 µM]
COc1ccc(NC2=C(c3ccc(C(F)(F)F)cc3)C(=O)c3ccccc32)cc1 | / | / | / | / | -9 | /
O=[N+]([O-])c1cc(-c2nnc(Nc3ccccc3)c3ccccc23)ccc1N1CCOCC1 | ? | 14µM* | 26% | 4% | -9 | 0%[1.9 µM]
CCN(CC)CCNC(=O)c1cccc(NC(=O)C(=O)c2ccccc2NC(C)=O)c1 | 5% | / | -10% | -1% | / | 5%[10 µM]
CC1=C(C(=O)OC2CCCC2)C(c2ccc(Cl)cc2)CC(=O)N1 (configuration not stated) | / | / | / | / | 1 | /
C=C[C@@]1(C)CC(=O)[C@@]2(O)[C@@]3(C)[C@@H](O)CCC(C)(C)[C@@H]3[C@H](O)[C@H](OC(C)=O)[C@@]2(C)O1 | 8% | -8% | / | 10% | 0 | ?
CCC(C)NC(=O)CSc1ccc(Cl)cc1 (configuration not stated) | 1% | -17% | -6% | -3% | / | 9%[10 µM]
COC(=O)C/C=C\[C@@H](C)[C@@H](/C=N\O[C@@H](C)c1cn([C@H]2COC[C@H]2O)nn1)OC | 9%[13.5 µM] | / | / | / | / | ?
COC(=O)c1ccccc1NC(=S)NC(=O)COc1ccccc1 | ? | -15% | 17% | -8% | -4 | -15%[10 µM]
C[C@H]1Cc2c(-c3ccccc3)nc3c(c2CO1)CN(S(=O)(=O)c1ccc(C#N)cc1)CC3 | 14%[13.5 µM] | -1% | / | 0% | / | -26%[10 µM]
C=CCOC(=O)NC(CC(=Nc1ccc(OC)cc1)C(=O)OC)c1ccccc1 (configuration not stated) | ? | -18% | / | 28% | / | 0%
N#C[C@H](C(=O)O)C(c1c(Cl)cccc1Cl)[C@H](C#N)C(=O)O | -6%[13.5 µM] | 4% | / | -10% | / | 11%[10 µM]
NCCOc1ccccn1 | 5%[13.5 µM] | -14% | / | 2% | / | -5%[10 µM]
SMILES | ALDH1A1 inh | HPGD block | HttQ103 aggreg | IMPase Li cell | IMPase inh | HTT cytoprotect
Cc1ccc(C(=O)N2CCN(C)CC2)cc1S(=O)(=O)N1CCCCC1 | ? | -21% | 10% | 0%[38.3 µM] | 9 | 4%
NCCCC(N)CC(=O)NC1CNC(=O)C(C2CC(O)N=C(N)N2)NC(=O)/C(=C/NC(N)=O)NC(=O)C(CO)NC(=O)C(CO)NC1=O (configuration not stated) | / | / | -18% | / | / | 6%
C=CCN(CC=C)C(=S)Nc1ccc2nsnc2c1 | 11µM* | / | -9% | -13% | / | -30%
NC(=S)c1ccc[n+]([C@@H]2O[C@@H](COP(=O)([O-])OP(=O)(O)OC[C@@H]3O[C@@H](n4cnc5c(N)ncnc54)[C@@H](OP(=O)(O)O)[C@H]3O)[C@@H](O)[C@H]2O)c1 | / | / | / | / | -5 | 6%[1.9 µM]
N#C/C(=C\c1ccc([N+](=O)[O-])cc1)C(=O)Nc1ccccc1O | 18µM* | -13% | 6% | 22% | / | 4%[10 µM]
N#CCC(=O)N/N=C/c1coc2ccccc2c1=O | / | / | -18%[9.22 µM] | / | / | -6%[10 µM]
CCCC(=O)NC(=S)Nc1cccc(C(C)=O)c1 | -11% | 16µM* | 10% | -12%[38.3 µM] | -9 | 2%
O=C(N/N=C/c1ccc(O)c(O)c1O)/C(=C/c1ccc([N+](=O)[O-])cc1)NC(=O)c1ccccc1 | 10µM* | 25µM* | 2% | 10%[38.3 µM] | 5 | -25%
COc1ccc(-n2cccc2/C=C/[N+](=O)[O-])cc1 | ? | 35µM* | ? | 13% | / | /
CCN(CCNC(=O)C1CCN(S(=O)(=O)c2cccc3cccnc23)CC1)c1ccccc1 | 40µM* | -18% | -3% | 12%[38.3 µM] | 1 | 0%
CCOc1ccc(CCNC(=O)c2ccc(Nc3nc4ccccc4n4nnnc34)cc2)cc1OCC | / | / | / | / | 7 | /
CCCCc1cc2c(cn1)=C(OC(=O)c1ccc(Cl)nc1)C(C)(OC(=O)CC)C(=O)C=2 (configuration not stated) | 3.2µM* | 1% | / | 10% | / | 5%[10 µM]
COc1ccccc1NC(=O)COC(=O)c1ccc([N+](=O)[O-])s1 | 10µM* | / | -9% | 4% | / | 14%
CCCCC1=CC2=CC(=O)C(C)(OC(=O)CC)C(=O)C2=CN1CCc1ccccn1 (configuration not stated) | 4%[13.5 µM] | -2% | 8%[9.22 µM] | 4% | / | -23%[10 µM]
Cc1nn(-c2ccccc2)c2c1C(c1ccc([N+](=O)[O-])cc1)C(C#N)=C(N)O2 (configuration not stated) | 14µM* | / | -18%[9.22 µM] | / | / | 2%[10 µM]
O=C(NC(=S)Nc1ccc(N2CCCCC2)cc1)c1cccs1 | 22µM* | 32µM* | -11% | 4% | 7 | -12%[10 µM]
CC(C)c1ccc(C(=O)N2CCN(c3cnn(C)c(=O)c3Cl)CC2)cc1 | ? | / | 19%[9.22 µM] | 12% | / | 12%[10 µM]
CCCCOc1ccc(-c2nn(-c3ccccc3)cc2C2NC(=O)NC(C)=C2C(=O)OCC)cc1 (configuration not stated) | / | / | / | / | 4 | /
Cn1c(C[C@@H](O)c2nc3ccccc3n2C)nc2ccccc21 | 13%[13.5 µM] | -16% | / | 1% | / | -8%[10 µM]
CCCOc1ccc(C(=O)Nc2cc(-c3nn4c(C)nnc4s3)ccc2C)cc1 | -6% | 1.3µM* | ? | -4%[38.3 µM] | 1 | -2%
COc1ccc(-c2nn(CCC(=O)O)cc2/C=C2\SC(N)=NC2=O)cc1 | 4% | 11µM* | 0% | 0% | -6 | -51%[10 µM]
Cc1ccc(SCC(=O)c2c(C)nc3ccccn23)cc1 | ? | / | 14µM* | -1% | / | -79%
Cc1nnc(SCc2ccccc2)[nH]c1=O | 7.1µM* | / | 11%[9.22 µM] | 3% | / | 15%[10 µM]
